# Assay results: PubChem BioAssay (EPA / NIEHS)
# Values joined by “and” are separate entries in the source; they are usually repeats but may differ in a detail not shown here. Equal entries are not always repeated. The source holds several records for some structures; these can differ, active in one and inactive in another. Active and inactive are the calls of the source. Rule for the calls: active = hit-call score of the fitted dose curve at least 0.9, where 1 is the maximum; inactive = score below 0.9.
# Assays:
# [1] = read-out: TIMP metallopeptidase inhibitor 1 (TIMP1), TIMP1 (gene 7076); test: BSK_MyoF_TIMP1: BioMAP Diversity Plus: MyoF Assay for TIMP metallopeptidase inhibitor 1 (TIMP1) Biomarker Activity (AID 2284269); conditions: primary human lung fibroblasts
# Summary of the method: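 Primary human lung fibroblasts, MyoF multiplex system; chemical exposure 24 h; TIMP-1 by ELISA; positive fitting direction vs DMSO control.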
# [2] = read-out: Matrix Metallopeptidase 1 (MMP1), MMP1 (gene 4312); test: BSK_BF4T_MMP1: BioMAP Diversity Plus: BF4T Assay for Matrix Metallopeptidase 1 (MMP1) Biomarker Activity (AID 2284270); conditions: primary human bronchial epithelial cells with fibroblasts
# Summary of the method: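 Co-culture of human bronchial epithelial cells and dermal fibroblasts; MMP-1 levels measured by ELISA 24 hours after chemical dosing, relative to DMSO. Cytotoxicity checked in parallel cultures by SRB total-protein staining.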
# [3] = read-out: Matrix Metallopeptidase 3 (MMP3), MMP3 (gene 4314); test: BSK_BF4T_MMP3: BioMAP Diversity Plus: BF4T Assay for Matrix Metallopeptidase 3 (MMP3) Biomarker Activity (AID 2284271); conditions: primary human bronchial epithelial cells with fibroblasts
# Summary of the method: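 Co-culture of human bronchial epithelial cells and dermal fibroblasts dosed 24 h; MMP-3 measured by ELISA, positive-direction fit versus DMSO. Cytotoxicity tracked by SRB total-protein staining (560 nm) in parallel cultures.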
# [4] = read-out: Tissue plasminogen activator (tPA), PLAT (gene 5327); test: BSK_BF4T_tPA: BioMAP Diversity Plus: BF4T Assay for Tissue plasminogen activator (tPA) Biomarker Activity (AID 2284272); conditions: primary human bronchial epithelial cells with fibroblasts
# Summary of the method: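 tPA level quantified by ELISA at 24 h post-treatment in bronchial epithelial/dermal fibroblast co-cultures, gain of signal scored against DMSO baseline. Parallel cultures stained with 0.1% SRB (560 nm) to flag overt cytotoxicity.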
# [5] = read-out: Plasminogen Activator Inhibitor-1 (PAI1), SERPINE1 (gene 5054); test: BSK_BF4T_PAI1: BioMAP Diversity Plus: BF4T Assay for Plasminogen Activator Inhibitor-1 (PAI1) Biomarker Activity (AID 2284273); conditions: primary human bronchial epithelial cells with fibroblasts
# Summary of the method: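 Co-culture of human bronchial epithelial cells and dermal fibroblasts exposed to compound for 24 h. PAI-1 measured by ELISA; activity fitted in positive direction versus DMSO. Parallel SRB staining assessed overt cytotoxicity.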
# [6] = BSK_BF4T_SRB: Viability Assessment in the BioMAP Diversity Plus: BF4T Assay (AID 2284274); conditions: primary human bronchial epithelial cells with fibroblasts
# Summary of the method: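 Co-culture of human bronchial epithelial cells and dermal fibroblasts (BioMAP BF4T) exposed 24 h. Total protein by sulforhodamine B staining (0.1% SRB after 10% TCA fixation, 560 nm) in parallel cultures; fitted vs DMSO.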
# [7] = read-out: urokinase Plasminogen Activator (uPA), PLAU (gene 5328); test: BSK_BF4T_uPA: BioMAP Diversity Plus: BF4T Assay for urokinase Plasminogen Activator (uPA) Biomarker Activity (AID 2284275); conditions: primary human bronchial epithelial cells with fibroblasts
# Summary of the method: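 Co-culture of human bronchial epithelial cells and dermal fibroblasts; uPA quantified by ELISA 24 hours after dosing, fitted relative to DMSO. Parallel SRB total-protein staining assessed overt cytotoxicity.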
# [8] = read-out: Matrix Metallopeptidase 9 (MMP9), MMP9 (gene 4318); test: BSK_BF4T_MMP9: BioMAP Diversity Plus: BF4T Assay for Matrix Metallopeptidase 9 (MMP9) Biomarker Activity (AID 2284276); conditions: primary human bronchial epithelial cells with fibroblasts
# Summary of the method: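 Co-culture of human bronchial epithelial cells and dermal fibroblasts dosed for 24 h; MMP-9 quantified by ELISA and fitted upward versus DMSO. Cytotoxicity monitored in parallel cultures by SRB total-protein staining at the biomarker time point.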
# [9] = read-out: Interleukin-8 (IL8), CXCL8 (gene 3576); test: BSK_IMphg_IL8: BioMAP Diversity Plus: IMphg Assay for Interleukin-8 (IL8) Biomarker Activity (AID 2284277); conditions: primary human endothelial cells with macrophages
# Summary of the method: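 Co-culture of human venular endothelial cells and macrophages exposed to chemicals for 24 h; IL-8 quantified by ELISA and compared against the DMSO baseline, with SRB total-protein staining in parallel cultures for cytotoxicity.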
# [10] = read-out: Intercellular Adhesion Molecule 1 (ICAM1), ICAM1 (gene 3383); test: BSK_BE3C_ICAM1: BioMAP Diversity Plus: BE3C Assay for Intercellular Adhesion Molecule 1 (ICAM1) Biomarker Activity (AID 2284278); conditions: primary human bronchial epithelial cells;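 for outcome: cell-surface ICAM-1 protein level quantified by ELISA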
# Summary of the method: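 Primary human bronchial epithelial cells were exposed to compound for 24 h, after which cell-surface ICAM-1 was quantified by ELISA. Activity was fitted in the gain-of-signal direction against DMSO as negative control and baseline.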
# [11] = read-out: Interleukin-8 (IL8), CXCL8 (gene 3576); test: BSK_BE3C_IL8: BioMAP Diversity Plus: BE3C Assay for Interleukin-8 (IL8) Biomarker Activity (AID 2284280); conditions: primary human bronchial epithelial cells
# Summary of the method: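 IL-8 signal gain, normalised to DMSO vehicle, was scored after a 24 h chemical exposure of primary human bronchial epithelial cells, with detection by ELISA.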
# [12] = read-out: Epidermal growth factor receptor (EGFR), EGFR (gene 1956); test: BSK_BE3C_EGFR: BioMAP Diversity Plus: BE3C Assay for Epidermal growth factor receptor (EGFR) Biomarker Activity (AID 2284281); conditions: primary human bronchial epithelial cells
# Summary of the method: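 Compound is added to human bronchial epithelial cells, cells incubate 24 h, then EGFR is detected by ELISA. Values reflect positive-direction fitting relative to DMSO.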
# [13] = read-out: Matrix Metallopeptidase 9 (MMP9), MMP9 (gene 4318); test: BSK_BE3C_MMP9: BioMAP Diversity Plus: BE3C Assay for Matrix Metallopeptidase 9 (MMP9) Biomarker Activity (AID 2284283); conditions: primary human bronchial epithelial cells
# Summary of the method: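 Human primary bronchial epithelial cells exposed 24 h to compound. MMP9 quantified by ELISA. SRB total-protein staining of parallel cultures assesses cytotoxicity. Positive-direction fit relative to DMSO.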
# [14] = read-out: Plasminogen activator inhibitor-1 (PAI1), SERPINE1 (gene 5054); test: BSK_CASM3C_PAI1: BioMAP Diversity Plus: CASM3C Assay for Plasminogen activator inhibitor-1 (PAI1) Biomarker Activity (AID 2284284); conditions: primary human coronary artery smooth muscle cells;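 note: PAI-1 protein level measured by ELISA 24 h after dosing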
# [15] = read-out: Monocyte Chemoattractant Protein-1 (MCP1), CCL2 (gene 6347); test: BSK_hDFCGF_MCP1: BioMAP Diversity Plus: hDFCGF Assay for Monocyte Chemoattractant Protein-1 (MCP1) Biomarker Activity (AID 2284285); conditions: primary human foreskin fibroblasts
# Summary of the method: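 Human foreskin fibroblasts (hDFCGF system) were exposed to compound and secreted MCP-1 was measured by ELISA after 24 hours. Activity was fitted relative to DMSO. Cytotoxicity was checked by SRB total-protein staining in parallel cultures.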
# [16] = read-out: Vascular cell adhesion molecule 1 (VCAM1), VCAM1 (gene 7412); test: BSK_IMphg_VCAM1: BioMAP Diversity Plus: IMphg Assay for Vascular cell adhesion molecule 1 (VCAM1) Biomarker Activity (AID 2284286); conditions: primary human endothelial cells with macrophages
# Summary of the method: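 Human venular endothelial cells co-cultured with macrophages; VCAM-1 quantified by ELISA 24 h after dosing, fitted in the positive direction against DMSO. Cytotoxicity was checked in parallel cultures by SRB total-protein staining (0.1% SRB after 10% TCA fixation, 560 nm).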
# [17] = read-out: Intercellular Adhesion Molecule 1 (ICAM1), ICAM1 (gene 3383); test: BSK_hDFCGF_ICAM1: BioMAP Diversity Plus: hDFCGF Assay for Intercellular Adhesion Molecule 1 (ICAM1) Biomarker Activity (AID 2284287); conditions: primary human foreskin fibroblasts
# Summary of the method: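 Primary human foreskin fibroblasts (hDFCGF system) dosed with chemical; ICAM-1 quantified by ELISA at 24 h relative to DMSO. Parallel SRB total-protein staining to assess overt cytotoxicity.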
# KRT18 (gene 3875) = test: BSK_BE3C_Keratin818: BioMAP Diversity Plus: BE3C Assay for Keratin 818 Biomarker Activity (AID 2284282); conditions: primary human bronchial epithelial cells
# Summary of the method: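 Human primary bronchial epithelial cells in the BE3C system were exposed to test chemical for 24 h, then Keratin 8/18 was quantified by ELISA. Activity was fitted in the positive direction against DMSO as negative control and baseline.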
smiles,measurement,setting,value
CCN(CCO)S(=O)(=O)C(F)(F)C(F)(F)C(F)(F)C(F)(F)C(F)(F)C(F)(F)C(F)(F)C(F)(F)F,AC50,[1],30 µM (active)
same,outcome,[1],inactive
same,outcome,[2],inactive
same,AC50,[3],24 µM (active)
same,outcome,[3],inactive
same,AC50,[4],13.6 µM (active)
same,outcome,[4],inactive
same,outcome,[5],inactive
same,outcome,[6],inactive
same,outcome,[7],inactive
same,outcome,[8],inactive
same,AC50,[9],50.9 µM (active)
same,outcome,[9],inactive
same,AC50,[10],51.6 µM (active)
same,outcome,[10],inactive
same,AC50,[11],19.3 µM (active) and 11.8 µM (active)
same,AC50,[12],23.2 µM (active) and 13.9 µM (active)
same,AC50,[13],21.5 µM (active) and 43.3 µM (active)
same,outcome,[14],inactive
same,AC50,[15],32.7 µM (active) and 30 µM (active)
same,AC50,[16],39 µM (active)
same,outcome,[16],inactive
same,outcome,[17],inactive
CNS(=O)(=O)C(F)(F)C(F)(F)C(F)(F)C(F)(F)C(F)(F)C(F)(F)C(F)(F)C(F)(F)F,outcome,[1],inactive
same,outcome,[2],inactive
same,AC50,[3],13.3 µM (active)
same,outcome,[3],inactive
same,outcome,[4],inactive
same,outcome,[5],inactive
same,outcome,[6],inactive
same,outcome,[7],inactive
same,outcome,[8],inactive
same,AC50,[9],14.5 µM (active)
same,outcome,[9],inactive
same,outcome,[10],inactive
same,AC50,[11],30 µM (active) and 2.67 µM (active)
same,outcome,[12],inactive
same,outcome,KRT18 (gene 3875),inactive
same,AC50,[13],4.25 µM (active) and 373 nM (active)
same,outcome,[14],inactive
same,outcome,[15],inactive
same,AC50,[16],16.3 µM (active)
same,outcome,[16],inactive
same,AC50,[17],36.8 µM (active)
same,outcome,[17],inactive
NS(=O)(=O)C(F)(F)C(F)(F)C(F)(F)C(F)(F)C(F)(F)C(F)(F)F,outcome,[1],inactive
same,outcome,[2],inactive
same,AC50,[3],49.5 µM (active)
same,outcome,[3],inactive
same,outcome,[4],inactive
same,outcome,[5],inactive
same,outcome,[6],inactive
same,outcome,[7],inactive
same,outcome,[8],inactive
same,AC50,[9],16.3 µM (active) and 8.64 µM (active)
same,outcome,[10],inactive
same,AC50,[11],25.1 µM (active) and 15.2 µM (active)
same,outcome,[12],inactive
same,AC50,[13],13.9 µM (active) and 15 µM (active)
same,outcome,[14],inactive
same,outcome,[15],inactive
same,outcome,[16],inactive
same,outcome,[17],inactive
O=C(c1ccccc1)c1ccc(O)cc1O,outcome,[1],inactive
CC(C)(C)c1cc(CCC(=O)NCCCCCCNC(=O)CCc2cc(C(C)(C)C)c(O)c(C(C)(C)C)c2)cc(C(C)(C)C)c1O,outcome,[1],inactive
Nc1cc([N+](=O)[O-])cc(Cl)c1O,outcome,[1],inactive
Cc1cnccn1,outcome,[1],inactive
O=C(O)C(F)(F)OC(F)(F)C(F)(F)OC(F)(F)C(F)(F)OC(F)(F)F,AC50,[1],6.35 µM (active)
same,outcome,[1],inactive
same,outcome,[2],inactive
same,outcome,[3],inactive
same,AC50,[4],20 µM (active) and 5.38 µM (active)
same,outcome,[4],inactive
same,outcome,[5],inactive
same,outcome,[6],inactive
same,outcome,[7],inactive
same,outcome,[8],inactive
same,AC50,[9],5.47 µM (active) and 14.2 µM (active)
same,outcome,[9],inactive
same,outcome,[10],inactive
same,outcome,[11],inactive
same,outcome,[12],inactive
same,AC50,[13],1.47 µM (active)
same,outcome,[13],inactive
same,outcome,[14],inactive
same,outcome,[15],inactive
same,outcome,[16],inactive
same,outcome,[17],inactive
